Structures are written as SMILES.

The first experiment relates to LOC_OS02G08530-cb003. Description: thermal shift delta Tm vs DMSO control; higher = stronger stabilization (binding). The following applies: 12.5 µM; protein concentration 2 µM. An outline of the steps:
(§1)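 The melting temperature shift given here is a triplicate mean, measured against protein that received only DMSO. Melting temperatures came from Boltzmann fits of differential scanning fluorimetry data on E. coli-expressed, purified rice kinase domain constructs. Each 19.5 μl well contained 2 μM kinase, 100 mM potassium phosphate pH 7.5, 150 mM NaCl, 10% glycerol, 5 × SYPRO Orange and compound in DMSO. Plates were scanned from 25°C to 95°C at 0.05°C/s.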
For the compound `COc1ccc(CC(=O)Nc2nc3c(s2)CCc2ccccc2-3)cc1OC`, the “thermal shift delta Tm” value is 0.98 °C.

As for `CNS(=O)(=O)Nc1nccc(Cc2c(C)c3ccc(Oc4ncccn4)cc3oc2=O)c1F`, the “thermal shift delta Tm” value was found to be 0.58 °C.

On to `C[C@H](NC(=O)/C(C#N)=C/c1cccc(Br)n1)c1ccccc1`, for which the “thermal shift delta Tm” value was determined as 0.47 °C.

On to `COc1ccc(COc2cc3oc(=O)c4cc(C(C)O)ccc4c3cc2OC)cc1` (centres undefined) [Palomid 529 (P529)], for which the “thermal shift delta Tm” value was 1.87 °C.

As to `CC(C)(C)Cn1c(N)nc2ccc(-c3[nH]c(C(C)(C)C)nc3-c3ccc(F)cc3)nc21`, the “thermal shift delta Tm” value turned out to be 0.38 °C.

For `COc1ccccc1-c1cc(Nc2cccc(CS(N)(=O)=O)c2)ncn1`, the “thermal shift delta Tm” value was 1.15 °C.

As to `Cn1cnc(N)c2ncnc1-2` [3-Methyladenine (3-MA)], the “thermal shift delta Tm” value was 1.08 °C.

Take `C=CC(=O)N[C@H]1CCOC[C@H]1Nc1ncc2cc(-c3c(Cl)c(OC)cc(OC)c3Cl)ccc2n1`: the “thermal shift delta Tm” value stood at 0.62 °C.

In the case of `CCS(=O)(=O)Nc1ccc2c(c1)/C(=C(/Nc1ccc(CN3CCCCC3)cc1)c1ccccc1)C(=O)N2` [Hesperadin], the “thermal shift delta Tm” value was found to be 5.73 °C.

For `Cc1cc(Nc2cc(N3CCN(C)CC3)nc(/C=C/c3ccccc3)n2)n[nH]1` [ENMD-2076 L-(+)-Tartaric acid], the “thermal shift delta Tm” value turned out to be 2.96 °C.

On to `Cc1ccc(F)c(NC(=O)Nc2ccc(-c3cccc4[nH]nc(N)c34)cc2)c1` [Linifanib (ABT-869)], for which the “thermal shift delta Tm” value was 3.05 °C.

For `CO[C@H]1C[C@@H]2CC[C@@H](C)[C@@](O)(O2)C(=O)C(=O)N2CCCC[C@H]2C(=O)O[C@H]([C@H](C)C[C@@H]2CC[C@@H](OCCO)[C@H](OC)C2)CC(=O)[C@H](C)/C=C(\C)[C@@H](O)[C@@H](OC)C(=O)[C@H](C)C[C@H](C)/C=C/C=C/C=C/1C` [Everolimus (RAD001)], the “thermal shift delta Tm” value came to 0.55 °C.

Turning to `CCCCCCCCCCCCCCCCn1cc[n+](Cc2ccccc2)c1C`, the “thermal shift delta Tm” value was -0.96 °C.

In the case of `O=C(/C=C/c1ccc(O)c(O)c1)c1ccc(O)cc1O` [Butein], the “thermal shift delta Tm” value stood at 1.81 °C.

As to `NC(=O)c1ncn([C@@H]2O[C@H](CO)[C@@H](O)[C@H]2O)c1N` [AICAR (Acadesine)], the “thermal shift delta Tm” value was 0.52 °C.

`COCCOc1ccc2c(c1)ncn2-c1ccc2cccc(N3CCC(N)CC3)c2n1`: the “thermal shift delta Tm” value worked out at 3.85 °C.

As for `CCCCCCCCCCCCCCCCCCOP(=O)([O-])OC1CC[N+](C)(C)CC1` [Perifosine (KRX-0401)], the “thermal shift delta Tm” value is -1.07 °C.

Turning to `COc1ccc(-c2ccc3c(N4CCOCC4)nc(N4C[C@@H](C)O[C@@H](C)C4)nc3n2)cc1CO`, the “thermal shift delta Tm” value was determined as 0.4 °C.

Consider `Cc1cc(Nc2nc(N[C@@H](C)c3ccc(F)cc3)c(C#N)cc2F)n[nH]1`, for which the “thermal shift delta Tm” value was found to be 1.49 °C.

Take `O=c1nc(N2CCOCC2)oc2c(-c3cccc4c3sc3ccccc34)cccc12`: the “thermal shift delta Tm” value turned out to be 0.23 °C.

Take `Cn1cc(-c2ccc3nnc(C(F)(F)c4ccc5ncccc5c4)n3n2)cn1`: the “thermal shift delta Tm” value stood at 1.21 °C.

Turning to `Cc1cc(C(C)Nc2ccccc2)c2nc(N3CCOCC3)cc(=O)n2c1` (centres undefined), the “thermal shift delta Tm” value is 0.37 °C.

As for `COc1cc(N2CCC(N(C)C)CC2)ccc1Nc1ncc(Cl)c(Nc2ccccc2P(C)(C)=O)n1`, the “thermal shift delta Tm” value was determined as 5.8 °C.

As to `CC(C)c1cnn2c(NCc3ccccc3)cc(NCCCCCCN)nc12`, the “thermal shift delta Tm” value was 0.66 °C.

With `Cc1cc([C@@H](C)Nc2ccccc2C(=O)O)c2nc(N3CCOCC3)cc(=O)n2c1`, the “thermal shift delta Tm” value was determined as 0.42 °C.

On to `CC(C)NC(=O)C1CCC(n2c(NC(=O)c3ccc(F)cc3)nc3ccc(CN4CCC(C(C)(C)O)CC4)cc32)CC1` (centres undefined) [Belizatinib (TSR-011)], for which the “thermal shift delta Tm” value worked out at 5.19 °C.

Turning to `COc1ccc(-c2ccc3ncc4c(c3c2)n(-c2ccc(N3CCNCC3)c(C(F)(F)F)c2)c(=O)n4C)cn1`, the “thermal shift delta Tm” value came to 2.04 °C.

As to `CN1CCN(c2ccc3nc(-c4c(N)c5c(F)cccc5[nH]c4=O)[nH]c3c2)CC1` [Dovitinib (TKI-258, CHIR-258)], the “thermal shift delta Tm” value was found to be 2.72 °C.

With `NC(=O)c1ccc2nc(-c3ccc(Oc4ccc(Cl)cc4)cc3)[nH]c2c1` [Chk2 Inhibitor II (BML-277)], the “thermal shift delta Tm” value was determined as 0.5 °C.

Regarding `CC1(C)OCCn2c1nc1c(N3CCOCC3)nc(-c3cnc(N)nc3)nc12`, the “thermal shift delta Tm” value came to 1.45 °C.

Consider `C=CC(=O)Nc1cccc(Nc2nc(Nc3ccc(OCCOC)cc3)ncc2F)c1`, for which the “thermal shift delta Tm” value stood at 3.49 °C.

Turning to `NC(=O)c1cnc(N[C@@H]2CCCC[C@@H]2N)nc1Nc1cccc(-n2nccn2)c1`, the “thermal shift delta Tm” value is 4.36 °C.

On to `CNC(=O)c1cc(Oc2ccc3nc(N[C@@H]4CCCC[C@H]4O)sc3c2)ccn1`, for which the “thermal shift delta Tm” value stood at 0.76 °C.

Regarding `CCn1c2ccccc2c2cc(Nc3ccnc(NCCCN4CCOCC4)n3)ccc21`, the “thermal shift delta Tm” value came out at 1.04 °C.

On to `CCC(=O)Nc1cccc(Oc2nc(Nc3ccc(N4CCN(C)CC4)cc3OC)ncc2Cl)c1`, for which the “thermal shift delta Tm” value was determined as 1.46 °C.

In the case of `CN1CCN(c2nc(C3=C(c4c[nH]c5ccccc45)C(=O)NC3=O)c3ccccc3n2)CC1` [Sotrastaurin], the “thermal shift delta Tm” value stood at 1.16 °C.

For the compound `C=CCc1ccc(O)c(-c2ccc(O)c(CC=C)c2)c1` [Honokiol], the “thermal shift delta Tm” value turned out to be 1.59 °C.

For the next experiment, the system named is LOC_OS02G14120-cb001. The description is as above. The following applies: 12.5 µM; protein concentration 2 µM. The method in brief:
as §1
For `COc1ccc(CC(=O)Nc2nc3c(s2)CCc2ccccc2-3)cc1OC`, the “thermal shift delta Tm” value stood at 2.82 °C.

For the compound `CNS(=O)(=O)Nc1nccc(Cc2c(C)c3ccc(Oc4ncccn4)cc3oc2=O)c1F`, the “thermal shift delta Tm” value was 0.9 °C.

On to `C[C@H](NC(=O)/C(C#N)=C/c1cccc(Br)n1)c1ccccc1`, for which the “thermal shift delta Tm” value is -1.36 °C.

As for `COc1ccc(COc2cc3oc(=O)c4cc(C(C)O)ccc4c3cc2OC)cc1` (centres undefined) [Palomid 529 (P529)], the “thermal shift delta Tm” value is 1.04 °C.

On to `CC(C)(C)Cn1c(N)nc2ccc(-c3[nH]c(C(C)(C)C)nc3-c3ccc(F)cc3)nc21`, for which the “thermal shift delta Tm” value was -1.12 °C.

Take `COc1ccccc1-c1cc(Nc2cccc(CS(N)(=O)=O)c2)ncn1`: the “thermal shift delta Tm” value came out at 1.66 °C.

As to `Cn1cnc(N)c2ncnc1-2` [3-Methyladenine (3-MA)], the “thermal shift delta Tm” value came to 0.61 °C.

Turning to `C=CC(=O)N[C@H]1CCOC[C@H]1Nc1ncc2cc(-c3c(Cl)c(OC)cc(OC)c3Cl)ccc2n1`, the “thermal shift delta Tm” value was determined as 0.55 °C.

Take `CCS(=O)(=O)Nc1ccc2c(c1)/C(=C(/Nc1ccc(CN3CCCCC3)cc1)c1ccccc1)C(=O)N2` [Hesperadin]: the “thermal shift delta Tm” value is 13 °C.

For the compound `Cc1cc(Nc2cc(N3CCN(C)CC3)nc(/C=C/c3ccccc3)n2)n[nH]1` [ENMD-2076 L-(+)-Tartaric acid], the “thermal shift delta Tm” value came out at 7.86 °C.

Regarding `Cc1ccc(F)c(NC(=O)Nc2ccc(-c3cccc4[nH]nc(N)c34)cc2)c1` [Linifanib (ABT-869)], the “thermal shift delta Tm” value amounted to 4.49 °C.

As to `CO[C@H]1C[C@@H]2CC[C@@H](C)[C@@](O)(O2)C(=O)C(=O)N2CCCC[C@H]2C(=O)O[C@H]([C@H](C)C[C@@H]2CC[C@@H](OCCO)[C@H](OC)C2)CC(=O)[C@H](C)/C=C(\C)[C@@H](O)[C@@H](OC)C(=O)[C@H](C)C[C@H](C)/C=C/C=C/C=C/1C` [Everolimus (RAD001)], the “thermal shift delta Tm” value worked out at 1.17 °C.

`CCCCCCCCCCCCCCCCn1cc[n+](Cc2ccccc2)c1C`: the “thermal shift delta Tm” value was -1.51 °C.

With `O=C(/C=C/c1ccc(O)c(O)c1)c1ccc(O)cc1O` [Butein], the “thermal shift delta Tm” value turned out to be 4.14 °C.

For `NC(=O)c1ncn([C@@H]2O[C@H](CO)[C@@H](O)[C@H]2O)c1N` [AICAR (Acadesine)], the “thermal shift delta Tm” value is 0.21 °C.

Consider `COCCOc1ccc2c(c1)ncn2-c1ccc2cccc(N3CCC(N)CC3)c2n1`, for which the “thermal shift delta Tm” value worked out at 11 °C.

For the compound `CCCCCCCCCCCCCCCCCCOP(=O)([O-])OC1CC[N+](C)(C)CC1` [Perifosine (KRX-0401)], the “thermal shift delta Tm” value was -2.06 °C.

On to `COc1ccc(-c2ccc3c(N4CCOCC4)nc(N4C[C@@H](C)O[C@@H](C)C4)nc3n2)cc1CO`, for which the “thermal shift delta Tm” value is -0.18 °C.

Take `Cc1cc(Nc2nc(N[C@@H](C)c3ccc(F)cc3)c(C#N)cc2F)n[nH]1`: the “thermal shift delta Tm” value is 7.95 °C.

Consider `O=c1nc(N2CCOCC2)oc2c(-c3cccc4c3sc3ccccc34)cccc12`, for which the “thermal shift delta Tm” value is 0.11 °C.

In the case of `Cn1cc(-c2ccc3nnc(C(F)(F)c4ccc5ncccc5c4)n3n2)cn1`, the “thermal shift delta Tm” value amounted to 2.28 °C.

Turning to `Cc1cc(C(C)Nc2ccccc2)c2nc(N3CCOCC3)cc(=O)n2c1` (centres undefined), the “thermal shift delta Tm” value was determined as 0 °C.

On to `COc1cc(N2CCC(N(C)C)CC2)ccc1Nc1ncc(Cl)c(Nc2ccccc2P(C)(C)=O)n1`, for which the “thermal shift delta Tm” value turned out to be 10.2 °C.

For the compound `CC(C)c1cnn2c(NCc3ccccc3)cc(NCCCCCCN)nc12`, the “thermal shift delta Tm” value is -0.59 °C.

With `Cc1cc([C@@H](C)Nc2ccccc2C(=O)O)c2nc(N3CCOCC3)cc(=O)n2c1`, the “thermal shift delta Tm” value was -0.15 °C.

As for `CC(C)NC(=O)C1CCC(n2c(NC(=O)c3ccc(F)cc3)nc3ccc(CN4CCC(C(C)(C)O)CC4)cc32)CC1` (centres undefined) [Belizatinib (TSR-011)], the “thermal shift delta Tm” value worked out at 4.13 °C.

As to `COc1ccc(-c2ccc3ncc4c(c3c2)n(-c2ccc(N3CCNCC3)c(C(F)(F)F)c2)c(=O)n4C)cn1`, the “thermal shift delta Tm” value came out at 8.11 °C.

For `CN1CCN(c2ccc3nc(-c4c(N)c5c(F)cccc5[nH]c4=O)[nH]c3c2)CC1` [Dovitinib (TKI-258, CHIR-258)], the “thermal shift delta Tm” value came to 4.01 °C.

`NC(=O)c1ccc2nc(-c3ccc(Oc4ccc(Cl)cc4)cc3)[nH]c2c1` [Chk2 Inhibitor II (BML-277)]: the “thermal shift delta Tm” value came to 0.13 °C.

Turning to `CC1(C)OCCn2c1nc1c(N3CCOCC3)nc(-c3cnc(N)nc3)nc12`, the “thermal shift delta Tm” value was found to be 0.72 °C.

Take `C=CC(=O)Nc1cccc(Nc2nc(Nc3ccc(OCCOC)cc3)ncc2F)c1`: the “thermal shift delta Tm” value came to 9.32 °C.

Consider `NC(=O)c1cnc(N[C@@H]2CCCC[C@@H]2N)nc1Nc1cccc(-n2nccn2)c1`, for which the “thermal shift delta Tm” value came out at 2.99 °C.

Take `CNC(=O)c1cc(Oc2ccc3nc(N[C@@H]4CCCC[C@H]4O)sc3c2)ccn1`: the “thermal shift delta Tm” value is -0.02 °C.

On to `CCn1c2ccccc2c2cc(Nc3ccnc(NCCCN4CCOCC4)n3)ccc21`, for which the “thermal shift delta Tm” value was -0.17 °C.

As to `CCC(=O)Nc1cccc(Oc2nc(Nc3ccc(N4CCN(C)CC4)cc3OC)ncc2Cl)c1`, the “thermal shift delta Tm” value turned out to be 0.22 °C.

As to `CN1CCN(c2nc(C3=C(c4c[nH]c5ccccc45)C(=O)NC3=O)c3ccccc3n2)CC1` [Sotrastaurin], the “thermal shift delta Tm” value came out at 1.17 °C.

As for `C=CCc1ccc(O)c(-c2ccc(O)c(CC=C)c2)c1` [Honokiol], the “thermal shift delta Tm” value was determined as 0.96 °C.

The record behind these values is the supplement of paper PMC9694430.
